The text below walks through data of PubChem BioAssay (EPA / NIEHS).

For test [1], the target named is bovine Estrogen Receptor (ER), ESR1 (gene 407238) (UniProt P49884). In words: NVS_NR_bER: NovaScreen (NVS) Nuclear Receptor Binding Assay for bovine Estrogen Receptor (ER) (AID 2283345).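 Note: actives lower the bound radioligand count which means they displace the ER ligand.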 A digest of the protocol: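 Cell-free radioligand binding with receptor from bovine uterine membranes, read by scintillation counting 18 h after dosing. Loss of specific binding was scored against DMSO; primary screen at 25 uM in duplicate, actives then run as concentration series.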
bovine Estrogen Receptor (ER), ESR1 (gene 407238), sequence (P49884 whole entry, looked up): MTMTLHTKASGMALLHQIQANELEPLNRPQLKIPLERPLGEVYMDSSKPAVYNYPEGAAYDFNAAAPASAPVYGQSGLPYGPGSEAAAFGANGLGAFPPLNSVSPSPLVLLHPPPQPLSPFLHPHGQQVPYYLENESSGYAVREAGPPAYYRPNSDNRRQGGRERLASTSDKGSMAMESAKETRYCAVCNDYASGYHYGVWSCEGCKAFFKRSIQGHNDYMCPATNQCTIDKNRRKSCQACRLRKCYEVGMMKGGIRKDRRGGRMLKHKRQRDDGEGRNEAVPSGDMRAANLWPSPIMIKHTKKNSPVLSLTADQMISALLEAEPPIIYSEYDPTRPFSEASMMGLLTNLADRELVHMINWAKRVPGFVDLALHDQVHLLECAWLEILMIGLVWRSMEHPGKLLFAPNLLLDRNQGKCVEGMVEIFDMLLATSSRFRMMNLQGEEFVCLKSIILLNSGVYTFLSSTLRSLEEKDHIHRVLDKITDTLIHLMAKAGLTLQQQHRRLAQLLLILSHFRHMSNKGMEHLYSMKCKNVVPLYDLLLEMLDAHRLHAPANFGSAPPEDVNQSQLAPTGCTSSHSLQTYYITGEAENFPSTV

Test [2] concerns the target Estrogen receptor (Homo sapiens) (UniProt P03372). The test is described as follows: NVS_NR_hER: NovaScreen (NVS) Nuclear Receptor Binding Assay for human Estrogen Receptor (ER) (AID 2283348). The essentials:
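Cell-free MCF7-derived ER preparation, specific radioligand displaced by test compound, read by scintillation counting 18 h post-dosing. Duplicate single-point 25 uM screen, then concentration-response confirmation; DMSO baseline.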

Test [3] is described as follows: TOX21_p53_BLA_p2_viability: Viability Assessment in the Tox21 HCT-116 p53 Agonism Beta-lactamase Assay, Phase 2 (AID 2283591).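 Note: actives lower the ATP signal meaning cytotoxicity.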 The essentials:
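Cytotoxicity readout: CellTiter-Glo ATP luminescence, 30 min at room temperature, after the beta-lactamase read. Cells were HCT116 exposed 16 h at 37C to compounds pin-transferred at 217-fold dilution from DMSO stocks.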

Test [4] concerns the target Cellular tumor antigen p53 (Homo sapiens) (UniProt P04637). The test is described as follows: TOX21_p53_BLA_p2_ratio: Tox21 HCT-116 p53 Agonism Beta-lactamase Assay, Ratio, Phase 2 (AID 2283592). The essentials: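 First, HCT116 reporter cells settle for 5 h at 37C. Next, DMSO compound solutions are pinned in (217-fold dilution) and left 16 h. Finally, CCF4-AM substrate is loaded 2 h at room temperature and the 460/530 nm ratio read.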

Test [5] in a line: TOX21_p53_BLA_p3_viability: Viability Assessment in the Tox21 HCT-116 p53 Agonism Beta-lactamase Assay, Phase 3 (AID 2283593).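 Note: cells exposed to compound for 16 h before reading.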 A digest of the protocol: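 Cellular ATP was quantified by CellTiter-Glo luminescence, read after 30 min at room temperature. Beforehand, HCT116 cells (4000/well) received compound 5 h post-seeding, 217-fold diluted from DMSO, then incubated 16 h at 37C.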

A short description of test [6]: TOX21_p53_BLA_p4_viability: Viability Assessment in the Tox21 HCT-116 p53 Agonism Beta-lactamase Assay, Phase 4 (AID 2283597).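 Note: hits lower the luminescence signal meaning cytotoxicity.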 The essentials: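 4000 HCT116 cells per well; 5 h attachment; compounds from DMSO, 217-fold dilution; 16 h at 37C. Then CCF4-AM, 2 h RT, followed by CellTiter-Glo, 30 min RT, luminescence. Decrease = cytotoxicity.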
Test [7] in a line: CCTE_Harrill_HTTr_Viability_MCF7: CCTE's 6-hour Cell Viability Assessment for the High-Throughput Transcriptomics (HTTr) Platform, in MCF-7 cells cultured in DMEM + 10% fetal bovine serum, Harrill Lab (AID 2284010; active = hit-call score of the fitted dose curve at least 0.9, where 1 is the maximum; inactive = score below 0.9). A digest of the protocol: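 Eight-point concentration series, six-hour exposure. Propidium iodide exclusion imaged to assess membrane integrity as a cytotoxicity readout; bidirectional fitting was done with DMSO as negative control and activity baseline.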

A short description of test [8]: CCTE_Harrill_HTTr_Apoptosis_MCF7: CCTE's 6-hour Apoptosis Assessment for the High-Throughput Transcriptomics (HTTr) Platform, in MCF-7 cells cultured in DMEM + 10% fetal bovine serum, Harrill Lab (AID 2284011; active = hit-call score of the fitted dose curve at least 0.9, where 1 is the maximum; inactive = score below 0.9). A digest of the protocol:
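MCF-7 cells in DMEM + 10% FBS exposed 6 h to chemicals over an eight-point dilution series. Caspase-3/7 activation imaged by high-content CellEvent Green staining; fitted bidirectionally versus DMSO.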

Test [9] in a line: CCTE_Harrill_HTTr_CellCount_MCF7: CCTE's Cell Proliferation Assessment for the High-Throughput Transcriptomics (HTTr) Platform, Harrill Lab (AID 2284012).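 Note: count of Hoechst-stained nuclei per well by high-content imaging in MCF-7 cells; cells exposed to compound for six hours; intended direction is loss of nuclei count meaning fewer cells.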 The essentials:
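For this full-screen endpoint, MCF-7 cultures received eight compound dilutions for six hours. Well nuclei counts from Hoechst imaging were analyzed relative to DMSO.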

The target of test [10] is mouse Estrogen Receptor alpha (Era), Esr1 (gene 13982) (UniProt P19785). The test is described as follows: NVS_NR_mERa: NovaScreen (NVS) Nuclear Receptor Binding Assay for mouse Estrogen Receptor alpha (Era) (AID 2283378).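 Note: hit means loss of bound radioligand signal relative to DMSO.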 The essentials:
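Cell-free radioligand competitive displacement binding, read by filter-based scintillation counting 18 h after dosing. Primary screen run in duplicate at 25 uM, actives retested in concentration series; loss of signal versus DMSO.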

Test [11] addresses Cellular tumor antigen p53 (Homo sapiens) (UniProt P04637). In words: TOX21_p53_BLA_p5_ratio: Tox21 HCT-116 p53 Agonism Beta-lactamase Assay, Ratio, Phase 5 (AID 2283599). A digest of the protocol: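 Beta-lactamase reporter ratio (blue 460 nm over green 530 nm, 405 nm excitation) after 2 h CCF4-AM loading, in HCT-116 cells exposed 16 h at 37 C to compounds pinned at 217-fold dilution. Increases relative to DMSO baseline scored.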

A short description of test [12]: TOX21_p53_BLA_p5_viability: Viability Assessment in the Tox21 HCT-116 p53 Agonism Beta-lactamase Assay, Phase 5 (AID 2283600). A digest of the protocol:
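Decreased CellTiter-Glo luminescence denotes lost viability. Exposure: 16 h at 37C, 5% CO2, with compounds from DMSO stocks diluted 217-fold in wells of 4000 cells.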

In test [13] the target is Cellular tumor antigen p53 (Homo sapiens) (UniProt P04637). The test is described as follows: TOX21_p53_BLA_p4_ratio: Tox21 HCT-116 p53 Agonism Beta-lactamase Assay, Ratio, Phase 4 (AID 2283601). A digest of the protocol:
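Signal is the blue/green (460nm/530nm) ratio of cleaved versus uncleaved CCF4-AM substrate, read after 2 h substrate loading. Cells were HCT116 carrying the p53-responsive beta-lactamase reporter, dosed 16 h at 37C, 5% CO2; CellTiter-Glo measured in parallel.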

The nature of test [14]: ACEA_ER_AUC_viability: ACEA Biosciences xCELLigence Real-Time Cell Analysis on Estrogen Receptor Agonism for Viability (AID 2283782).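 Note: hit means loss of impedance signal meaning reduced cell growth or viability.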 A digest of the protocol: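 Viability endpoint: reduced impedance area under the curve relative to DMSO, recorded by real-time electrode sensing over ~80 h of continuous exposure. Duplicate plates of T47D in hormone-depleted medium; eight concentrations, 1:4 dilutions, 100 uM maximum.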

For test [15], the target named is rat Oxytocin Receptor (OXT), Oxtr (gene 25342) (UniProt P70536). The test is described as follows: NVS_GPCR_rOXT: NovaScreen (NVS) G Protein-Coupled Receptor Assay for rat Oxytocin Receptor (OXT) (AID 2283330). The essentials:
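Binding to rat uterine membrane receptor was followed by scintillation counting of filter-trapped radioligand after 1 h. A 25 uM duplicate single-point screen preceded concentration series with a top of 50 uM. Signal loss was analysed relative to DMSO.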

The target in test [16] is bovine Gamma-Aminobutyric Acid Type A Receptor BDZ, alpha 1 site (GABARa1), GABRA1 (gene 780973) (UniProt P08219). The test is described as follows: NVS_LGIC_bGABARa1: NovaScreen (NVS) Ligand-Gated Ion Channel Assay for bovine Gamma-Aminobutyric Acid Type A Receptor BDZ, alpha 1 site (GABARa1) (AID 2283321). A digest of the protocol:
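Bovine cortex membrane preparation, benzodiazepine site on GABA-A alpha1; specific radioligand displacement read after 0.75 h by filtration and scintillation. Screen at 25 uM, then singleton titrations up to 50 uM; DMSO baseline.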

For test [17], the target named is Cellular tumor antigen p53 (Homo sapiens) (UniProt P04637). The test is described as follows: TOX21_p53_BLA_p3_ratio: Tox21 HCT-116 p53 Agonism Beta-lactamase Assay, Ratio, Phase 3 (AID 2283596). The essentials:
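Cells were seeded at 4000/well, rested 5 h at 37C, then dosed with DMSO compound solutions (217-fold dilution) for 16 h. CCF4-AM substrate was loaded for 2 h at room temperature, and the 460/530 nm emission ratio was fitted for gain of signal versus DMSO.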

Records with an inconclusive call do not appear. The source made the active and inactive calls. Rule for the calls, unless noted: active = hit-call score of the fitted dose curve at least 0.9, where 1 is the maximum; inconclusive = response in the unintended direction; inactive = score below 0.9.

Estrogen receptor (Homo sapiens), sequence (P03372 whole entry, looked up): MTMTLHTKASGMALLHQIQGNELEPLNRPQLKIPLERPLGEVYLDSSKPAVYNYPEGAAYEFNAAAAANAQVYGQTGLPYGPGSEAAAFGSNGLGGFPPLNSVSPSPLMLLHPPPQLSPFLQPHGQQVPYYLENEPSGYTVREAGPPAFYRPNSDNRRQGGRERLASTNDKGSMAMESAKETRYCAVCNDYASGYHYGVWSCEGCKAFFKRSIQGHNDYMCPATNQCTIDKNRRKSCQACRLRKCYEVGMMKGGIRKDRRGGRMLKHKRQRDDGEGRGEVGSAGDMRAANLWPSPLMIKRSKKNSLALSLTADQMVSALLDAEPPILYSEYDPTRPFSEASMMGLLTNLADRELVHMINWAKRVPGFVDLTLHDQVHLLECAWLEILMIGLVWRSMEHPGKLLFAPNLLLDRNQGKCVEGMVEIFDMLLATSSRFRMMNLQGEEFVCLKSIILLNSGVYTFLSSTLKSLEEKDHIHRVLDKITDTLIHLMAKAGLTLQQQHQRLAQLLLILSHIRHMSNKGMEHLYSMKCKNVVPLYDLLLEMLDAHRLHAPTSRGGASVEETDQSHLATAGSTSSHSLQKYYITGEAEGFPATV
Cellular tumor antigen p53 (Homo sapiens), sequence (P04637 whole entry, looked up): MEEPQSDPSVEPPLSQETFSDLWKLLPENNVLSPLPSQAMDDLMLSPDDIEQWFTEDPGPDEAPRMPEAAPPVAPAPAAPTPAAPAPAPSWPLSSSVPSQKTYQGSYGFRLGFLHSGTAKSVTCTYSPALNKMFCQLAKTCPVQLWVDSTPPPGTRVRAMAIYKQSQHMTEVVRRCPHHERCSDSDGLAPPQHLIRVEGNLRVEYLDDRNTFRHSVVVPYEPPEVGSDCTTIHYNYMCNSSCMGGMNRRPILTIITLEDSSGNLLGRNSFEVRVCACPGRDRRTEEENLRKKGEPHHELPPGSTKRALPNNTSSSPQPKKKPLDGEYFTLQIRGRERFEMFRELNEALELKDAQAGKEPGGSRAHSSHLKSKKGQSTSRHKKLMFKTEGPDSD
rat Oxytocin Receptor (OXT), Oxtr (gene 25342), sequence (P70536 whole entry, looked up): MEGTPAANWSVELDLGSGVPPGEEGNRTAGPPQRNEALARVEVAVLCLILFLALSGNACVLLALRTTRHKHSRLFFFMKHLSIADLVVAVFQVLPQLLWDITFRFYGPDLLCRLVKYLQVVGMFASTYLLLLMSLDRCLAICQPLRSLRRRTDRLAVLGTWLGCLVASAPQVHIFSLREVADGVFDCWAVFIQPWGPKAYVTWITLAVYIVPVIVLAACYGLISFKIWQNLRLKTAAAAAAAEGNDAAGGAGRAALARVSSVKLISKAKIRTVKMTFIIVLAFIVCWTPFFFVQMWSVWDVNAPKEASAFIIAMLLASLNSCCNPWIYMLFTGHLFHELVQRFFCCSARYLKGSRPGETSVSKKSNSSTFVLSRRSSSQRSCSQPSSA
bovine Gamma-Aminobutyric Acid Type A Receptor BDZ, alpha 1 site (GABARa1), GABRA1 (gene 780973), sequence (P08219 whole entry, looked up): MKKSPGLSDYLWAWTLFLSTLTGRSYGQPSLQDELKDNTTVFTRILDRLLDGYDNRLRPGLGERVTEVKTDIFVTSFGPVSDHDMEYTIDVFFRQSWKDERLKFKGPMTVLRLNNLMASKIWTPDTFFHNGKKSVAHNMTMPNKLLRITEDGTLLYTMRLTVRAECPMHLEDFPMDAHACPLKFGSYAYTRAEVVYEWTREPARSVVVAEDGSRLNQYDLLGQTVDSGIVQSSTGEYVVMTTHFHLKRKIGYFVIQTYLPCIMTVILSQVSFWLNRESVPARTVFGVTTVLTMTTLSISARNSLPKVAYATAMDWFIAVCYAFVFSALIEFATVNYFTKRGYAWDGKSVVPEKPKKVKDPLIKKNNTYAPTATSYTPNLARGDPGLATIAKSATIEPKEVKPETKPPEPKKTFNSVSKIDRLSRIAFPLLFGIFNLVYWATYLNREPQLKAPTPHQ
mouse Estrogen Receptor alpha (Era), Esr1 (gene 13982), sequence (P19785 whole entry, looked up): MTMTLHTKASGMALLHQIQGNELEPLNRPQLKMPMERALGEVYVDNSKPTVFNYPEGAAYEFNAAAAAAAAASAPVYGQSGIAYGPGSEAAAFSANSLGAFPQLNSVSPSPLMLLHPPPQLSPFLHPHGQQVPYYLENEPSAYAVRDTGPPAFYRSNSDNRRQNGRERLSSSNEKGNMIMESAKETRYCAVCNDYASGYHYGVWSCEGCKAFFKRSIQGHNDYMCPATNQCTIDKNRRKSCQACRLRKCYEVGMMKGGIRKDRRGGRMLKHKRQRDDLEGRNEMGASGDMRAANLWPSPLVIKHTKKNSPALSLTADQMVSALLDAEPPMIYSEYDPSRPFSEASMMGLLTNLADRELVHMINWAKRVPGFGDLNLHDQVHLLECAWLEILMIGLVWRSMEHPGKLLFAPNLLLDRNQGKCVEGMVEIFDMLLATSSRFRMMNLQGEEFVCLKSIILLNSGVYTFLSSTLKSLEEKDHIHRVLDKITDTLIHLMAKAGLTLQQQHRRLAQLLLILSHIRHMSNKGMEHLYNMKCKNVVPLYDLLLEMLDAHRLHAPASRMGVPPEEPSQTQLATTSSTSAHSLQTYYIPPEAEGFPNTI

In the case of `CC(Oc1ccc(Oc2ncc(C(F)(F)F)cc2Cl)cc1)C(=O)O` (stereo unspecified), the result in test [1], in [2], in test [3], in [4], in test [5] and in [6] was inactive. Besides, the result in test [7], in [8] and in [9] was inactive.
Turning to `COP(=O)(OC)Oc1ccc([N+](=O)[O-])cc1`, the molecule was classed as inactive in [1], in [2], in test [10], in [5], in test [11] and in [12]. Also, the outcome in test [13] and in test [14] was inactive.
In the case of `CCOP(=S)(OCC)Oc1cnc2ccccc2n1`, the outcome in test [1], in [3], in test [4], in test [5], in test [11] and in test [12] was inactive. Besides, the outcome in test [13], in test [14], in [7] and in [9] was inactive.
For the molecule `O=C1OC(=O)C2C3C=CC(C3)C12` (stereo unspecified), the call in test [15] was inactive.
Consider `CCCCc1ccc2c(n1)[C@@H](c1ccc(OC)cc1C[C@H](C)C(=O)O)[C@H](C(=O)O)[C@H]2c1ccc2c(c1)OCO2`, for which the molecule was classed as inactive in test [16].
As for `CCCN(CCC)c1c([N+](=O)[O-])cc(S(C)(=O)=O)cc1[N+](=O)[O-]`, the call in test [2] was inactive. The AC50 (as a rule, the concentration at which the activity in the assay is half-maximal) in test [14] is 50 µM (active).
For `IC(I)=C(I)I`, the outcome in [1], in test [2], in [3], in test [5], in test [17] and in [12] was inactive. In addition, the AC50 in [4] was 13.2 µM (active); in test [6], 12.8 µM (active); in test [11], 13.7 µM (active); in [13], 13.9 µM (active).
